Compounds without any hit were thinned out: in the full panel of roughly 83,000, 20% have a hit.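 96-well plates, one dose, 48 hours. Percent growth reported; active if below 10.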 Values without a mark were called inactive. Calls of active or inactive are those of the source.
Tests used:
Assay in all cases: NCI-60 one-dose screen, 48 h (100 = growth as untreated, 0 = no growth, -100 = all killed)
NCI-H23 lung = conditions: 10 µM unless noted
NCI-H226 lung = conditions: 10 µM unless noted
NCI-H322M lung = conditions: 10 µM unless noted
HOP-62 NSCLC = conditions: 10 µM unless noted
NCI-H460 lung = conditions: 10 µM unless noted
786-0 renal = conditions: 10 µM unless noted
MDA-MB-231 breast = conditions: 10 µM unless noted
SF-268 CNS = conditions: 10 µM unless noted
M14 melanoma = conditions: 10 µM unless noted
HCT-15 colon = conditions: 10 µM
U251 CNS = conditions: 10 µM unless noted
UACC-62 melanoma = conditions: 10 µM unless noted
SK-MEL-28 melanoma = conditions: 10 µM unless noted
UO-31 renal = conditions: 10 µM unless noted
OVCAR-5 ovarian = conditions: 10 µM unless noted
MDA-MB-435 melanoma = conditions: 10 µM unless noted
SW-620 colon = conditions: 10 µM unless noted
MCF7 breast = conditions: 10 µM unless noted
KM12 colon = conditions: 10 µM unless noted
SF-539 CNS = conditions: 10 µM unless noted

Compound: C[CH2][Sn]([CH2]C)([CH2]C)[NH]S(=O)(=O)c1ccc(C)cc1
- growth (NCI-H23 lung): 96.4%
- growth (NCI-H226 lung): 116%
- growth (NCI-H322M lung): 111%
- growth (HOP-62 NSCLC): 121%
- growth (NCI-H460 lung): 107%
- growth (786-0 renal): 109%
- growth (MDA-MB-231 breast): 107%
- growth (SF-268 CNS): 108%
- growth (M14 melanoma): 108%
- growth (HCT-15 colon): 96.5%
- growth (U251 CNS): 99.5%
- growth (UACC-62 melanoma): 100%
- growth (SK-MEL-28 melanoma): 111%
- growth (UO-31 renal): 86.9%
- growth (OVCAR-5 ovarian): 114%
- growth (MDA-MB-435 melanoma): 102%
- growth (SW-620 colon): 101%
- growth (MCF7 breast): 103%
- growth (KM12 colon): 105%

Compound: CNc1ccc(C(=O)CC(O)CCC(C)C2OC(=O)CC(O)CC(=O)CC(O)CC(O)CC(O)CC(O)CC3(O)CC(O)C(C(=O)OC)C(CC(O[C@@H]4O[C@H](C)[C@@H](O)[C@H](N)[C@@H]4O)/C=C/C=C/C=C/C=C/C=C/C=C/C=C/C2C)O3)cc1 (some centres undefined)
- growth (NCI-H23 lung): -54.5% (active)
- growth (NCI-H226 lung): -37.7% (active)
- growth (NCI-H322M lung): 1.05% (active)
- growth (HOP-62 NSCLC): -25.9% (active)
- growth (NCI-H460 lung): 3.55% (active)
- growth (786-0 renal): -20.1% (active)
- growth (MDA-MB-231 breast): -0.509% (active)
- growth (SF-268 CNS): -5.42% (active)
- growth (SF-539 CNS): 72.4%
- growth (M14 melanoma): -47.5% (active)
- growth (HCT-15 colon): 41.8%
- growth (U251 CNS): 23.8%
- growth (UACC-62 melanoma): 3.05% (active)
- growth (SK-MEL-28 melanoma): -89.1% (active)
- growth (UO-31 renal): -58.6% (active)
- growth (OVCAR-5 ovarian): -9.42% (active)
- growth (MDA-MB-435 melanoma): -1.58% (active)
- growth (SW-620 colon): 37%
- growth (MCF7 breast): 8.58% (active)
- growth (KM12 colon): 7.61% (active)

Compound: COc1ccc(C2=NN(c3ccccc3)C(c3sc(N(CCCl)CCCl)nc3Cl)C2)cc1 (centres undefined)
- growth (NCI-H23 lung): 76.7%
- growth (NCI-H226 lung): 76.2%
- growth (NCI-H322M lung): 92.7%
- growth (HOP-62 NSCLC): 80.1%
- growth (NCI-H460 lung): 99%
- growth (786-0 renal): 103%
- growth (MDA-MB-231 breast): 68.4%
- growth (SF-268 CNS): 86.8%
- growth (SF-539 CNS): 104%
- growth (M14 melanoma): 93.6%
- growth (HCT-15 colon): 97.9%
- growth (U251 CNS): 94.4%
- growth (UACC-62 melanoma): 65.1%
- growth (SK-MEL-28 melanoma): 97.9%
- growth (UO-31 renal): 78.6%
- growth (OVCAR-5 ovarian): 90.1%
- growth (MDA-MB-435 melanoma): 90.5%
- growth (SW-620 colon): 92.5%
- growth (MCF7 breast): 87.3%
- growth (KM12 colon): 81.4%

Compound: O=CC(Br)C(Br)c1ccccc1 (centres undefined)
- growth (NCI-H23 lung): 104%
- growth (NCI-H226 lung): 97.7%
- growth (NCI-H322M lung): 103%
- growth (HOP-62 NSCLC): 107%
- growth (NCI-H460 lung): 102%
- growth (786-0 renal): 106%
- growth (MDA-MB-231 breast): 96.5%
- growth (SF-268 CNS): 95.7%
- growth (SF-539 CNS): 94%
- growth (M14 melanoma): 91.8%
- growth (HCT-15 colon): 78.1%
- growth (U251 CNS): 102%
- growth (UACC-62 melanoma): 87.4%
- growth (SK-MEL-28 melanoma): 93.7%
- growth (UO-31 renal): 74.1%
- growth (OVCAR-5 ovarian): 98%
- growth (MDA-MB-435 melanoma): 99.3%
- growth (SW-620 colon): 19.5%
- growth (MCF7 breast): 44.1%
- growth (KM12 colon): 96.1%

Compound: ClCCN(CCCl)c1nc(Cl)c(C2CC(c3ccccc3)=NN2c2ccccc2)s1 (centres undefined)
- growth (NCI-H23 lung): 86.8%
- growth (NCI-H226 lung): 83.3%
- growth (NCI-H322M lung): 86.9%
- growth (HOP-62 NSCLC): 79.5%
- growth (NCI-H460 lung): 89.1%
- growth (786-0 renal): 91.7%
- growth (MDA-MB-231 breast): 88.1%
- growth (SF-268 CNS): 88.9%
- growth (SF-539 CNS): 102%
- growth (M14 melanoma): 92.4%
- growth (HCT-15 colon): 101%
- growth (U251 CNS): 86.1%
- growth (UACC-62 melanoma): 60.9%
- growth (SK-MEL-28 melanoma): 98.6%
- growth (UO-31 renal): 72.4%
- growth (OVCAR-5 ovarian): 99.5%
- growth (MDA-MB-435 melanoma): 103%
- growth (SW-620 colon): 86%
- growth (MCF7 breast): 91.6%
- growth (KM12 colon): 98.3%

Compound: Nc1cccc(CC(=O)Nc2ccc(S(=O)(=O)F)cc2)c1
- growth (NCI-H23 lung): 99.7%
- growth (NCI-H226 lung): 93.9%
- growth (NCI-H322M lung): 104%
- growth (HOP-62 NSCLC): 90.3%
- growth (NCI-H460 lung): 102%
- growth (786-0 renal): 96.9%
- growth (MDA-MB-231 breast): 94.4%
- growth (SF-268 CNS): 107%
- growth (SF-539 CNS): 97.4%
- growth (M14 melanoma): 90.7%
- growth (HCT-15 colon): 101%
- growth (U251 CNS): 102%
- growth (UACC-62 melanoma): 90.5%
- growth (SK-MEL-28 melanoma): 87.5%
- growth (UO-31 renal): 86.2%
- growth (OVCAR-5 ovarian): 98.5%
- growth (MDA-MB-435 melanoma): 89.8%
- growth (SW-620 colon): 84.3%
- growth (MCF7 breast): 86.7%
- growth (KM12 colon): 92.2%

Compound: ClCCN(CCCl)c1ccc(C=NCCc2c[nH]c3ccccc23)cc1
- growth (NCI-H23 lung): 71.7%
- growth (NCI-H226 lung): -10.5% (active)
- growth (NCI-H322M lung): 111%
- growth (HOP-62 NSCLC): 73.1%
- growth (NCI-H460 lung): 22.6%
- growth (786-0 renal): 63.4%
- growth (MDA-MB-231 breast): 98.8%
- growth (SF-268 CNS): 72.2%
- growth (SF-539 CNS): 71.8%
- growth (M14 melanoma): 91.6%
- growth (HCT-15 colon): 90.3%
- growth (U251 CNS): 72.6%
- growth (UACC-62 melanoma): 56.9%
- growth (SK-MEL-28 melanoma): 108%
- growth (UO-31 renal): 60.6%
- growth (OVCAR-5 ovarian): 94.5%
- growth (MDA-MB-435 melanoma): 110%
- growth (SW-620 colon): 84.4%
- growth (MCF7 breast): 56%
- growth (KM12 colon): 101%

Compound: O=C1NC(=O)C(Cc2ccccc2)(Cc2ccccc2)C(=O)N1
- growth (NCI-H23 lung): 111%
- growth (NCI-H226 lung): 105%
- growth (NCI-H322M lung): 111%
- growth (HOP-62 NSCLC): 95.8%
- growth (NCI-H460 lung): 110%
- growth (786-0 renal): 98.6%
- growth (MDA-MB-231 breast): 98.9%
- growth (SF-268 CNS): 109%
- growth (SF-539 CNS): 110%
- growth (M14 melanoma): 103%
- growth (HCT-15 colon): 108%
- growth (U251 CNS): 102%
- growth (UACC-62 melanoma): 95.1%
- growth (SK-MEL-28 melanoma): 97.9%
- growth (UO-31 renal): 78.7%
- growth (OVCAR-5 ovarian): 110%
- growth (MDA-MB-435 melanoma): 113%
- growth (SW-620 colon): 107%
- growth (MCF7 breast): 94.8%
- growth (KM12 colon): 105%

Reference: PubChem BioAssay (NCI)
